According to PubChem BioAssay (NCATS):
Records with an inconclusive call do not appear. Activity calls are given as the source filed them. Unless noted, calls follow the shape of the dose curve; as a rule, active = well fitted curve in the direction sought with a large enough effect; inconclusive = small, poorly fitted or top-dose-only effect, or another doubt; inactive = no such curve, though single readings can be large; an effect the other way counts as inactive or inconclusive.

Key:
[1] = Cell Viability - BJ (AID 421; calls by dose curve;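 also: potency is read from the fitted curve at half-maximal effect; cells exposed to compound for 40 hours at 37 °C before readout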); settings: BJ fibroblast viability, qHTS
In short: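 Cytotoxicity as drop in intracellular ATP (CellTiter-Glo, 20 min RT) after 40 hr compound exposure of BJ fibroblasts at 37 °C. Titrations scaled between DMSO and 100 uM tamoxifen, Hill-fitted for AC50.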

[2] = Cell Viability - Jurkat (AID 426;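 active = dose-dependent loss of cell ATP signal giving a full or clear fitted curve, ranked by lower potency value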; also: potency is read from the fitted curve at half-maximal effect); settings: qHTS
In short: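 Jurkat (clone E6-1, human T-cell leukemia) cells, 5000/well in complete medium, were exposed to compound for 40 hr at 37 °C. Viability was read as intracellular ATP by CellTiter-Glo luminescence; AC50 came from Hill fits of concentration-response data.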

[3] = Cell Viability - Hek293 (AID 427;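 active = compounds whose dose-response curve shows a full or clear partial loss of cell viability, called from curve shape rather than a numeric limit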;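 also: potency is read from the fitted curve at half-maximal effect; cells exposed to compound for 40 hours at 37 °C before reading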); settings: qHTS
In short: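 Luminescent ATP content (CellTiter-Glo, 20 min at room temperature) was measured after a 40 hr, 37 °C compound exposure of HEK293 cells. AC50 values came from Hill-equation fits of qHTS concentration-response data normalized to DMSO and 100 uM tamoxifen.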

[4] = Cell Viability - HepG2 (AID 433; calls by dose curve;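 also: potency is read from the fitted curve at half-maximal effect; potency for ATP loss meaning cytotoxicity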); settings: qHTS
In short: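 Read-out is luciferase-based quantitation of cellular ATP as a measure of viable HepG2 cells after 40 h treatment at 37 °C. Signal decrease is scaled between DMSO-only and 100 uM tamoxifen controls, with AC50 fitted by the Hill equation.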

[5] = Cell Viability - MRC5 (AID 434; calls by dose curve;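 also: potency is read from the fitted curve at half-maximal effect; potency reflects cytotoxicity seen as loss of intracellular ATP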); settings: MRC5 lung fibroblast viability, qHTS
In short: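 qHTS cytotoxicity in human lung fibroblast MRC5 cells; 40 hr treatment, 37 °C; cellular ATP by luciferase luminescence; DMSO = 0%, 100 uM tamoxifen = 100% inhibition; Hill-fit AC50.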

[6] = Cell Viability - SK-N-SH (AID 435; calls by dose curve;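 also: potency is read from the fitted curve at half-maximal effect; compound exposure lasted 40 h at 37 °C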); settings: SK-N-SH neuroblastoma cell viability qHTS
In short: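 Luminescent ATP signal served as the viability read-out after 40 hours of compound treatment of human neuroblastoma SK-N-SH cells. Concentration-response data, scaled between DMSO and 100 uM tamoxifen, gave AC50 values by standard Hill modeling.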

[7] = target: Mitogen-activated protein kinase 10 (Mus musculus) (UniProt Q61831); test: JNK3 AlphaScreen Assay (AID 530; active = well fitted curve in either direction with a large enough effect, not every such curve was filed as active;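 also: kinase came from lysate of stimulated human HepG2 cells; signal reports phosphorylation of biotinylated GST-cJun 1-79 at Ser73 with 10 µM ATP; % is scaled to controls: 0 for no effect and ±100 for the full control effect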); settings: JNK3 lysate, c-Jun phosphorylation; series mostly up to 57.1 µM
In short: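 Room-temperature AlphaScreen kinase assay; pre-activated HepG2 lysate as JNK3 source, biotin-GST-cJun(1-79) substrate, 10 uM ATP, compound 15 min preincubation.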

[8] = Cell Viability - N2a (AID 540); settings: N2a mouse neuroblastoma cell viability; activity change, negative = cytotoxicity: at 92.2 µM (top of the series);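 also: plate controls were DMSO alone for no effect and tamoxifen control for full effect; nearly all actives have a fitted effect of over 45% in size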
In short: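 Mouse neuroblastoma N2a cells (1500/well) were preincubated 5 hr at 37 °C, then exposed to compounds for 40 hr at 37 °C in complete medium. Viability was read as intracellular ATP by CellTiter-Glo luminescence; AC50 from Hill fits.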

[9] = Cell Viability - NIH 3T3 (AID 541); settings: NIH 3T3 cell viability, qHTS; activity change, negative = cytotoxicity: at 92.2 µM (top of the series);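 also: plate controls were DMSO alone for no effect and tamoxifen positive control for full effect; nearly all actives have a fitted effect of over 25% in size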
In short: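 NIH 3T3 mouse embryo fibroblasts (1000 cells/well) were plated in complete medium and treated with compound for 40 hr at 37 °C. Viability was read as intracellular ATP by CellTiter-Glo luminescence; AC50 values came from Hill-equation fits of concentration-response data.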

[10] = Cell Viability - HUV-EC-C (AID 542); settings: HUV-EC-C endothelial cell viability, qHTS; series mostly up to 92.2 µM; also: % is scaled to controls: 0 for no effect and ±100 for the full control effect; nearly all actives have a fitted effect of over 35% in size
In short: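 HUV-EC-C normal human vascular endothelial cells, 1000 cells/well, pre-incubated 5 hr at 37 °C, then exposed to compounds for 40 hr at 37 °C in complete medium. Viability measured as intracellular ATP by CellTiter-Glo luminescence; AC50 from Hill fits.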

[11] = Cell Viability - H-4-II-E (AID 543); settings: H-4-II-E rat hepatoma viability; series mostly up to 92.2 µM; also: % is scaled to controls: 0 for no effect and ±100 for the full control effect; nearly all actives have a fitted effect of over 35% in size
In short: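 Rat hepatoma H-4-II-E cells (1500/well) were plated, incubated 5 hr at 37 °C, then exposed to compounds for 40 hr at 37 °C. Cellular ATP was read by CellTiter-Glo luminescence; AC50 came from Hill-equation fits of concentration-response data.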

[12] = Cell Viability - SH-SY5Y (AID 544); settings: SH-SY5Y neuroblastoma cell viability; viability change, negative = cytotoxic: at 92.2 µM (top of the series); also: nearly all actives have a fitted effect of over 55% in size
In short: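 Human neuroblastoma SH-SY5Y cells (1500/well) in complete medium were exposed to compounds for 40 hr at 37 °C; intracellular ATP was then quantified by CellTiter-Glo luminescence after 20 min at room temperature. AC50 came from Hill-equation concentration-response fits.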

[13] = Cell Viability - Mesenchymal (AID 546); settings: mesenchymal cells viability, qHTS; series mostly up to 91.7 µM;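 also: cells exposed to compound for 40 hours before reading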
In short: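 AC50 values reflect the drop in intracellular ATP in a human kidney mesenchymal line derived from normal glomeruli. Treatment lasts 40 hr at 37 °C in complete medium, and the signal comes from CellTiter-Glo luminescence.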

[14] = Cellular Toxicity (caspase-3) HepG2 (AID 654); settings: HepG2 caspase-3 activation, luminescence; series mostly up to 92.2 µM;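 also: cells exposed to compound for 16 hours before reading; 0% = DMSO alone and 100% = caspase signal from 100 µM tamoxifen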
In short: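 HepG2 cells (1500/well) in complete medium were treated with compounds for 16 hr at 37 °C. Caspase-3/7 activity was then read as luminescence from peptide-aminoluciferin cleavage. AC50 came from Hill fits, normalized to DMSO and 100 uM tamoxifen.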

[15] = Cellular Toxicity (caspase-3) Jurkat (AID 655); settings: Jurkat caspase-3 activation, luminescence; caspase-3 activation: at 92.2 µM (top of the series), DMSO = 0%, tamoxifen = 100%;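 also: cells exposed to compound for 16 h at 37 °C before reading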
In short: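 5000 Jurkat cells/well; compound 16 hr, 37 °C; Caspase-Glo 3/7 added, 20 min RT; luminescence read. Norm: DMSO = 0%, tamoxifen 100 uM = 100%. AC50, Hill model.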

[16] = Cellular Toxicity (caspase-3) HUV-EC-C (AID 656); settings: HUV-EC-C cells, caspase-3 activation (apoptosis), vehicle = 0, 100 µM tamoxifen = 100%; series mostly up to 92.2 µM
In short: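 qHTS; HUV-EC-C, 1000 cells/well; 5 hr settle, 16 hr cmpd, 37°C; Caspase-Glo 3/7, 20 min RT; luminescence. Norm: DMSO = 0%, tamoxifen 100 uM = 100%. Hill-fit AC50.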

[17] = Cellular Toxicity (caspase-3) SHSY5Y (AID 657); settings: SH-SY5Y caspase-3 activation, DMSO zero, 10 µM staurosporine = 100%; series mostly up to 91.7 µM;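 also: cells exposed to compound for 16 hours at 37 °C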
In short: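 qHTS, SH-SY5Y, 1500 cells/well, 5 h pre-incubation 37 °C; compound 16 h 37 °C; Caspase-Glo 3/7 1 h RT; luminescence. Norm.: DMSO = 0, 10 uM staurosporine = 100%. Hill fit → AC50.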

[18] = Cellular Toxicity (caspase-3) BJ (AID 658); settings: BJ fibroblasts, luminescence, normalized: DMSO 0%, staurosporine 100%; series mostly up to 91.7 µM;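 also: cells exposed to compound for 16 hours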
In short: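 Readout: Caspase-Glo 3/7 luminescence increase in BJ cells after 16 hr treatment at 37 °C. Staurosporine and tamoxifen served as positive controls; AC50 values came from Hill modelling of data normalized to DMSO and 10 uM staurosporine.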

[19] = Cellular Toxicity (caspase-3) MRC-5 (AID 659); settings: MRC-5 cells, luminescence, normalized: DMSO 0%, 10 µM staurosporine 100%; series mostly up to 91.7 µM
In short: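 Concentration-dependent caspase 3/7 activation is measured in human normal lung fibroblasts (MRC-5) following 16-hour treatment. AC50 values come from standard Hill-equation modeling of luminescence normalized to DMSO and 10 uM staurosporine.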

[20] = Cell Viability - Renal Proximal Tubule (AID 545); settings: renal proximal tubule cells viability, primary cells of rat origin; series mostly up to 91.7 µM; also: nearly all actives have a fitted effect of over 40% in size
In short: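 Luminescent ATP signal (CellTiter-Glo) served as the viability read-out after 40 hr compound exposure of freshly isolated rat proximal tubule cells at 37 °C. Concentration-dependent ATP loss was fitted with the Hill equation to give AC50.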

C=C(C)C1CC=C(C)C(OC(C)=O)C1 (centres undefined)
inactive: Potency [1] > 92 µM | Potency [2] > 92 µM | Potency [3] > 92 µM | Potency [4] > 92 µM | Potency [5] > 92 µM | Potency [6] > 92 µM | outcome [7] | activity change, negative = cytotoxicity [8] -2.86% | Potency [9] | Potency [10] | Potency [11] | Potency [12] | Potency [13] | Potency [14] | caspase-3 activation [15] 0.979% | outcome [16] | outcome [17] | outcome [18] | outcome [19]

C=C(C)C(=O)OCC(C)C
inactive: Potency [1] > 92 µM | Potency [2] > 92 µM | Potency [3] > 92 µM | Potency [4] > 92 µM | Potency [5] > 92 µM | Potency [6] > 92 µM | outcome [7] | activity change, negative = cytotoxicity [8] 1.04% | Potency [10] | Potency [11] | Potency [12] | Potency [20] | Potency [13] | Potency [14] | outcome [16] | outcome [17] | outcome [18]

N#Cc1ccccc1
inactive: Potency [1] > 92 µM | Potency [2] > 92 µM | Potency [3] > 92 µM | Potency [4] > 92 µM | Potency [5] > 92 µM | Potency [6] > 92 µM | outcome [7] | activity change, negative = cytotoxicity [8] 6.76% | Potency [10] | Potency [11] | Potency [12] | Potency [20] | Potency [13] | Potency [14] | caspase-3 activation [15] -1.39% | outcome [16] | outcome [17] | outcome [18] | outcome [19]

C1CCC2OC2C1 (centres undefined)
inactive: Potency [1] > 92 µM | Potency [2] > 92 µM | Potency [3] > 92 µM | Potency [4] > 92 µM | Potency [5] > 92 µM | Potency [6] > 92 µM | outcome [7] | activity change, negative = cytotoxicity [8] -14.9% | Potency [10] | Potency [11] | Potency [12] | Potency [13] | Potency [14] | caspase-3 activation [15] 0.319% | outcome [16] | outcome [17] | outcome [18] | outcome [19]

O=[N+]([O-])c1ccc(NCCO)c(OCCO)c1
inactive: Potency [1] > 92 µM | Potency [2] > 92 µM | Potency [3] > 92 µM | Potency [4] > 92 µM | Potency [5] > 92 µM | Potency [6] > 92 µM | outcome [7] | activity change, negative = cytotoxicity [8] -0.601% | Potency [10] | Potency [11] | Potency [12] | Potency [20] | Potency [13] | Potency [14] | caspase-3 activation [15] 3.12% | outcome [16] | outcome [17] | outcome [18]

NCCCCCCN
inactive: Potency [1] > 92 µM | Potency [2] > 92 µM | Potency [3] > 92 µM | Potency [4] > 92 µM | Potency [5] > 92 µM | Potency [6] > 92 µM | outcome [7] | activity change, negative = cytotoxicity [8] -4.05% | Potency [9] | Potency [10] | Potency [11] | Potency [12] | Potency [13] | Potency [14] | caspase-3 activation [15] -1.28% | outcome [16] | outcome [17] | outcome [18] | outcome [19]

CC(=O)OC(C)=O
inactive: Potency [1] > 92 µM | Potency [2] > 92 µM | Potency [3] > 92 µM | Potency [4] > 92 µM | Potency [5] > 92 µM | Potency [6] > 92 µM | outcome [7] | activity change, negative = cytotoxicity [8] 1.01% | Potency [10] | Potency [11] | Potency [12] | Potency [20] | Potency [13] | Potency [14] | caspase-3 activation [15] -0.999% | outcome [16] | outcome [17] | outcome [18] | outcome [19]

Cc1cc(C)cc([N+](=O)[O-])c1
inactive: Potency [1] > 92 µM | Potency [2] > 92 µM | Potency [3] > 92 µM | Potency [4] > 92 µM | Potency [5] > 92 µM | Potency [6] > 92 µM | outcome [7] | activity change, negative = cytotoxicity [8] -7.51% | Potency [10] | Potency [11] | Potency [12] | Potency [20] | Potency [13] | Potency [14] | caspase-3 activation [15] -1.49% | outcome [17] | outcome [18] | outcome [19]

C=CCn1c(=O)n(CC=C)c(=O)n(CC=C)c1=O
inactive: Potency [1] > 92 µM | Potency [2] > 92 µM | Potency [3] > 92 µM | Potency [4] > 92 µM | Potency [5] > 92 µM | Potency [6] > 92 µM | outcome [7] | activity change, negative = cytotoxicity [8] 0.0467% | Potency [10] | Potency [11] | Potency [12] | Potency [13] | Potency [14] | caspase-3 activation [15] -0.997% | outcome [16] | outcome [17] | outcome [18] | outcome [19]

CC(C)(O)CCC(C)(C)O
inactive: Potency [1] > 92 µM | Potency [2] > 92 µM | Potency [3] > 92 µM | Potency [4] > 92 µM | Potency [5] > 92 µM | Potency [6] > 92 µM | outcome [7] | activity change, negative = cytotoxicity [8] 3.94% | Potency [9] | Potency [10] | Potency [11] | Potency [12] | Potency [13] | Potency [14] | caspase-3 activation [15] 0.189% | outcome [16] | outcome [17] | outcome [18] | outcome [19]
